{
  "source": "the supplement of paper PMC9477273",
  "data": [
    {"tested_on": "DRIVER-selected RNA biosensor (aptazyme) pool", "assay": "maximum fold change of ribozyme cleavage across biosensor pool versus no-compound control; higher = stronger biosensor response (ligand inhibits cleavage)", "conditions": "10 µM", "method_in_brief": "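CleaveSeq on a pool of 1,730 array-resynthesized ribozyme biosensors, T7-transcribed at 37°C for 15–30 min with 9 mM rNTPs and one compound at 10 µM (added from 10x DMSO stock), then reverse-transcribed at 50°C. Cleaved and uncleaved products were PCR-barcoded and counted by Illumina sequencing. Fold change of cleavage is the ratio of cleaved:uncleaved read fractions against a no-compound condition, corrected with reference sequences; the value is the maximum over all biosensors.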", "values": [
      {"smiles": "CCOc1ccccc1CNC(=O)c1ccc(CS(=O)Cc2ccc(Cl)cc2)o1", "note": "(stereo not given)", "maximum fold change": 4.15},
      {"smiles": "CCOC(=O)c1cnc2c(C)c(Cl)ccc2c1NCc1ccco1", "maximum fold change": 6.11},
      {"smiles": "Cc1ccc2c(CNC3CCC(C)CC3)c(C(=O)O)n(Cc3ccccc3F)c2c1", "note": "(stereo not given)", "maximum fold change": 2.5},
      {"smiles": "C=CCNC(=O)c1c(C)c(C(=O)OCC)n(C)c1C", "maximum fold change": 2.81},
      {"smiles": "COc1ccc(CN2CCN(Cc3csc(C)c3C)CC2)c(OC)c1OC", "maximum fold change": 2.47},
      {"smiles": "CC(C)CCNC(=O)Cn1c2c(c(-c3ccccc3Cl)cc1=O)CCC2", "maximum fold change": 2.06},
      {"smiles": "CCOC(=O)N1CCN(C(=O)C2=C(C)C(=O)OC23CCCCC3)CC1", "maximum fold change": 4.06},
      {"smiles": "Cc1c(CNC2CCCc3ccccc32)c(C(=O)O)c(C)n1Cc1ccc(F)cc1", "note": "(stereo not given)", "maximum fold change": 2.39},
      {"smiles": "CCOC(=O)c1cnc(SCc2cccc(C)c2)nc1N", "maximum fold change": 7.72},
      {"smiles": "CCOC(=O)C1=C(C)Nc2nc(-c3cccs3)nn2C1c1ccc(C#N)cc1", "note": "(stereo not given)", "maximum fold change": 1.85},
      {"smiles": "N#C/C(=Cc1c(Oc2ccc(cc2)Br)nc2n(c1=O)cccc2)/C(=O)NC1CCCCC1", "maximum fold change": 2.99},
      {"smiles": "CC(C)c1ccc(C2c3c(-c4ccccc4O)n[nH]c3C(=O)N2CCCO)cc1", "note": "(stereo not given)", "maximum fold change": 2.85},
      {"smiles": "Cc1cccc(-c2nc3n(n2)C(c2ccccc2Cl)C2=C(CC(C)(C)CC2=O)N3)c1", "note": "(stereo not given)", "maximum fold change": 1.83},
      {"smiles": "COCCN1C(=O)c2[nH]nc(-c3ccccc3O)c2C1c1ccccc1", "note": "(stereo not given)", "maximum fold change": 3.01},
      {"smiles": "Cc1ccn2c(=O)c(C(=O)Nc3cccnc3)cnc2c1", "maximum fold change": 10.8},
      {"smiles": "COc1cc(C(=O)N(Cc2ccccc2F)C2CCS(=O)(=O)C2)cc(OC)c1OC", "note": "(stereo not given)", "maximum fold change": 2.18},
      {"smiles": "C=C(C)Cn1c(NCCCN2CCOCC2)nc2c1c(=O)[nH]c(=O)n2C", "maximum fold change": 2.3},
      {"smiles": "Brc1ccc(/C=N/c2nc3ccccc3n2CCN2CCCCC2)cc1", "maximum fold change": 2.07},
      {"smiles": "Cc1c(C(=O)N2CCN(C)CC2)sc2ncnc(N3CCN(c4ccccn4)CC3)c12", "maximum fold change": 2.67},
      {"smiles": "CCOc1ccc(S(=O)(=O)N2CCN(Cc3ccccc3)CC2)c2cccnc12", "maximum fold change": 5.08},
      {"smiles": "Cc1oc2ncn3nc(-c4ccc(F)cc4)nc3c2c1C", "maximum fold change": 10.5},
      {"smiles": "Cc1ccc(-c2noc(CCC(=O)N3CCN(Cc4ccccc4)CC3)n2)cc1", "maximum fold change": 3.6},
      {"smiles": "Cc1oc2ncn3c(C)nnc3c2c1C(=O)NC1CC1", "maximum fold change": 2.62},
      {"smiles": "Cc1cc(NC(=O)CSc2nnc(-c3ccc(C)c(C)c3)o2)no1", "maximum fold change": 2.25},
      {"smiles": "CCOC(=O)N1CCN(c2cnn(-c3nc4ccccc4s3)c(=O)c2Cl)CC1", "maximum fold change": 3.21},
      {"smiles": "O=C(CCc1ccccc1)N1CCC(c2ccccc2)C1", "note": "(stereo not given)", "maximum fold change": 1.79},
      {"smiles": "COc1ccc(C2=NN(CCC(=O)N3CCCCC3)C(=O)CC2)cc1", "maximum fold change": 4.11},
      {"smiles": "COc1cc(CNCc2c(C(=O)O)c(C)n(Cc3ccc(F)cc3)c2C)cc(OC)c1OC", "maximum fold change": 3.4},
      {"smiles": "O=C1N=c2sc(nn2C(=N)/C/1=Cc1cccn1Cc1ccccc1F)N1CCCC1", "maximum fold change": 4.06},
      {"smiles": "CCC(C)NC(=O)Cn1cc(C=O)c2ccccc21", "note": "(stereo not given)", "maximum fold change": 4.38}
    ]}
  ]
}
